The entries come from a sample that favours hits as a whole.
Dicer processing: blocks human Dicer maturation of pre-miR-21; Q9UPY3; cat-ELCCA pre-miR-21 Dicer processing, chemiluminescence; active compounds read high; 47,000 compounds, 6% hits; z-score at 25 µM; in the data active = z-score above about 3, passing the limit was not always enough;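 also: plate controls were vehicle for no effect and no enzyme for full effect; higher signal means more uncleaved substrate so more Dicer inhibition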
Target sequence (Q9UPY3 whole entry, looked up): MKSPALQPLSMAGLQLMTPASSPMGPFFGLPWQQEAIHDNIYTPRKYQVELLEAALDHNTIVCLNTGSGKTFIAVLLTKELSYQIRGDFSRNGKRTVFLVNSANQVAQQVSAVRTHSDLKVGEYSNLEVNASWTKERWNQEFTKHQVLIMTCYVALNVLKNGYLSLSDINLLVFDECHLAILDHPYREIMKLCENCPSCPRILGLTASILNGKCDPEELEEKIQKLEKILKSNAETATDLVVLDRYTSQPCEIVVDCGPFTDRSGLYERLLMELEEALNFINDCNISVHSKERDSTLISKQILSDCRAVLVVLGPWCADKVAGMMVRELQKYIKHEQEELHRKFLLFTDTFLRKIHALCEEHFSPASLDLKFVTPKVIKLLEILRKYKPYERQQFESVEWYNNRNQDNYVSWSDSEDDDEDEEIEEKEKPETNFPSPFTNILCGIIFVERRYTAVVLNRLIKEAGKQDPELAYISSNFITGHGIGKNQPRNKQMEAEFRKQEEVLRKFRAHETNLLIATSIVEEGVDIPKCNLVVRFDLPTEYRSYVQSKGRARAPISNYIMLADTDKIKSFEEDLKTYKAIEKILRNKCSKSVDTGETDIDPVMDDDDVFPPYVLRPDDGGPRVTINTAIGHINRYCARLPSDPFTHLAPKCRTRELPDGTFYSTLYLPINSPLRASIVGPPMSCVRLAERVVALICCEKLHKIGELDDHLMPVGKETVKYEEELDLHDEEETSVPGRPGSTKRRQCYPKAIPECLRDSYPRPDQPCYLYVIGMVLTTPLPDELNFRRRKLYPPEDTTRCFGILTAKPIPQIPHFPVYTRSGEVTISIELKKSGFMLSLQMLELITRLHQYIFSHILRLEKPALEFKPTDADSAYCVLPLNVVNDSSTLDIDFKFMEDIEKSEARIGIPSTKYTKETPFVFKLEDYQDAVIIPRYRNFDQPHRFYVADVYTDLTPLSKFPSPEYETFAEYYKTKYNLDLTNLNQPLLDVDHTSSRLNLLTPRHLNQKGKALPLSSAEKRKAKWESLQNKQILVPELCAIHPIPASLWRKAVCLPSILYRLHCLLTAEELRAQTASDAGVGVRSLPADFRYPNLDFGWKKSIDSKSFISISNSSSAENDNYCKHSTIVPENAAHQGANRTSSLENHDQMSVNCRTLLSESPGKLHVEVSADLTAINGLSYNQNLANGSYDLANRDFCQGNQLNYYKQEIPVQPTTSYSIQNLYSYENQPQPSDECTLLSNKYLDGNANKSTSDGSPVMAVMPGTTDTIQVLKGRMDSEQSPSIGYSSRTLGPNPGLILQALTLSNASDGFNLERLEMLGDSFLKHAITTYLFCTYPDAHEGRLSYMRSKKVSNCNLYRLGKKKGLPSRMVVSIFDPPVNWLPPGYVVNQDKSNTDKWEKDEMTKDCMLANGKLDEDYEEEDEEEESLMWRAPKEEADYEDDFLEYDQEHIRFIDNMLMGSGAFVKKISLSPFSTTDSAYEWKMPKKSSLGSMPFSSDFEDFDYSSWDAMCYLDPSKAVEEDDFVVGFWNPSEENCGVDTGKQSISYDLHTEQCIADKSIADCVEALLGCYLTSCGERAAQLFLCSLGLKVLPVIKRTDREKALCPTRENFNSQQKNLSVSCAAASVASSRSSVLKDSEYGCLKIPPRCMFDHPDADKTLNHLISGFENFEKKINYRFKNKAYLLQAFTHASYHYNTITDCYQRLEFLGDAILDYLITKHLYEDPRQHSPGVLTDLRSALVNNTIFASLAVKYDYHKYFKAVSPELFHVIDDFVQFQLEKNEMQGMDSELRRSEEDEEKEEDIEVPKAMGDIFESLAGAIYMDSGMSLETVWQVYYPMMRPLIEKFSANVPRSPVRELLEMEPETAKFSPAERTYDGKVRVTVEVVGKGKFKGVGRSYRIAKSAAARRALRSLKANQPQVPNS
Numbers without * were called inactive.

`CCOC(=O)c1cc(C)n(N(C)c2cc(C(F)(F)F)ccn2)c1C` gave Dicer processing -1.
For O=c1c(Nc2ccccc2)c(Nc2ccccc2)c1=O the results were Dicer processing 7.3*.
O=C(c1cnn2c1NC(c1ccccc1)CC2C(F)(F)F)N1CCOCC1 (centres undefined) was read as Dicer processing 1.3.
O=S(=O)(Cc1ccccc1)C1CCCCC1O (centres undefined) was read as Dicer processing 3.1*.
`COC(=O)COc1ccc2c(=O)c(Oc3ccccc3Cl)c(C(F)(F)F)oc2c1` gave Dicer processing -1.1.
`Cn1nc(-c2ccc(Cl)cc2)cc1NC(=O)Nc1ccc(OCc2ccccc2)cc1` gave Dicer processing -0.67.
CCc1ccc(NC(=S)NNS(=O)(=O)c2ccc(C)cc2)cc1 was read as Dicer processing -0.96.
Cn1cc(C(=O)c2ccc(Cl)cc2)cc1/C=C(\C#N)C(=O)c1ccc(Cl)cc1 was read as Dicer processing 0.1.
For CC(=O)OC[C@H]1O[C@@H](n2cnc3c(N)ncnc32)[C@@H]2OC(C)(C)O[C@@H]21 the results were Dicer processing 0.05.
`CCOC(=O)Nc1nc2ccccc2[nH]1` gave Dicer processing -1.
`O=c1c(-c2nc3ccccc3s2)coc2c(CN3CCCCC3)c(O)ccc12` gave Dicer processing 0.4.
For S=C(Nc1ccc(Cl)cc1Cl)N1CCCC1c1cccs1 (centres undefined) the results were Dicer processing 0.54.
`CCn1cc(C(=O)O)c(=O)c2cnc(N3CCN(C(=O)Nc4ccccc4)CC3)nc21` gave Dicer processing -0.82.
`O=C(Cn1nnc(N2CCOCC2)n1)NNC(=S)NC(=O)C1CC1` gave Dicer processing 2.3.
Screening O=C1CC(c2ccccc2)Sc2nc(-c3ccc(F)cc3)nn21 (centres undefined) returned Dicer processing -0.47.
CSc1nc(C=Nc2ccc(Cl)cc2)c(O)n1Cc1ccccc1Cl was read as Dicer processing 4.7*.
Screening O=c1c(Cc2ccccc2)c(O)c2ccccc2n1Cc1ccccc1 returned Dicer processing -1.7.
For CCOc1cc(C2C3=C(CC(C)(C)CC3=O)NC3=C2C(=O)CC(C)(C)C3)cc(Br)c1O the results were Dicer processing 0.17.
For NS(=O)(=O)c1ccc(NC(=O)CCCC(=O)O)cc1 the results were Dicer processing 1.3.
Screening O=C(O)CCCNC(=O)c1cccs1 returned Dicer processing 0.61.
For Cc1cc(C)cc(Oc2coc3c(CN4CCOCC4)c(O)ccc3c2=O)c1 the results were Dicer processing 0.84.
For O=C(CSc1nc2cc(Cl)c(Cl)cc2[nH]1)c1ccccc1 the results were Dicer processing -0.13.
For Cc1ccc(C(=O)CC2(O)C(=O)N(Cc3ccccc3)c3ccc(Br)cc32)s1 (centres undefined) the results were Dicer processing 3.6*.
Screening Cc1ccc([N+](=O)[O-])c(OC(C)CC(=O)O)c1 (centres undefined) returned Dicer processing 0.64.
Screening Cn1c2c(c(=O)n(C)c1=O)CN(Cc1ccc(CN3CNc4c(c(=O)n(C)c(=O)n4C)C3)cc1)CN2 returned Dicer processing 3.8*.
O=C1C(Oc2ccccc2)C(c2ccc(F)cc2)N1Cc1ccc2c(c1)OCO2 (centres undefined) was read as Dicer processing 3.
For COCc1cc(C)nc2sc(C(=O)N3CCCC3)c(N)c12 the results were Dicer processing 3.9*.
COc1ccc(C2c3c(oc4ccccc4c3=O)C(=O)N2c2ccccn2)cc1 (centres undefined) was read as Dicer processing 4.1*.
Cc1onc(-c2ccccc2)c1C(=O)NC1CCSC1=O (centres undefined) was read as Dicer processing -0.7.
For Cc1cccc(Cl)c1NC(=S)NN the results were Dicer processing 1.1.
COc1ccc(C2Nc3ccccc3-c3nnc(SC)nc3O2)cc1 (centres undefined) was read as Dicer processing 1.5.
For COc1ccc(Cc2nc3c4c5c(sc4ncn3n2)CCCCC5)cc1OC the results were Dicer processing -3.9.
For O=C(/C=C/C(=O)Oc1ccc(Cl)cc1Cl)Oc1ccc(Cl)cc1Cl the results were Dicer processing 3.7*.
`CN(C)CCCNC(=O)c1cc2c(n(-c3ccc(Cl)cc3)c1=O)CCCC2=O` gave Dicer processing 0.19.
COC(=O)CSc1nnc2n(-c3ccc(OC)cc3)c(=O)c3c4c(sc3n12)COC(C)(C)C4 was read as Dicer processing 2.
`CC(C)(C)OC(=O)N1CSC[C@H]1C(=O)O` gave Dicer processing -0.53.
`C(=N\Nc1nnc2c(n1)[nH]c1ccccc12)/c1ccc2c(c1)OCO2` gave Dicer processing -0.7.
`O=C(NC1CCCC1)C1c2ccccc2Oc2ccccc21` gave Dicer processing 4.3*.
NC(N)=NC(N)=Nc1cc(Cl)cc(Cl)c1 was read as Dicer processing -0.42.
For CCOc1nc2c(c(-c3ccc(OC)cc3)c1C#N)Cc1ccccc1-2 the results were Dicer processing -1.6.
Cc1csc2c(=O)n(CCO)c(=O)[nH]c12 was read as Dicer processing 4.6*.
Screening Cc1ccc(-c2nc(-c3cc4ccccc4[nH]c3=O)no2)cc1 returned Dicer processing 0.16.
Screening CN(CCOC(=O)c1ccco1)C(C)(C)C returned Dicer processing 3.4*.
COc1cc(/C=C(\C#N)C(N)=S)cc(OC)c1OC was read as Dicer processing -0.11.
For CC(C)(C)c1ccc(S(=O)(=O)Nc2ccc(O)c(Cl)c2)cc1 the results were Dicer processing 2.3.
Screening Cc1cc(-c2nn(C)c(=O)c3ccccc23)cc(C)c1OC(=O)Nc1ccccc1 returned Dicer processing -0.42.
Cc1ccc(SC(=O)N2CCOCC2)cc1 was read as Dicer processing -0.58.
`O=C(Cn1cnc2sc3c(c2c1=O)CCCC3)Nc1ccc(F)c(Cl)c1` gave Dicer processing 0.1.
Cc1ccc2c(c1)C(C)(c1ccccc1)CC(C)(C)N2C(=O)CSc1nncn1C (centres undefined) was read as Dicer processing 5.6*.
Screening NN/C(=N\S(=O)(=O)c1ccc(-n2nc(C(F)(F)F)cc2-c2cccs2)cc1)N1CCCC1 returned Dicer processing -1.8.
`CC/C(=N\OC(=O)NS(=O)(=O)c1ccc(C)cc1)c1ccc(-c2ccccc2F)cc1` gave Dicer processing -1.4.
Cc1cc(C)n(NC(=S)NC2CC3C=CC2C3)c(=O)c1C#N (centres undefined) was read as Dicer processing -1.8.
Screening COC(=O)C(C)Oc1ccc2c(=O)c(Oc3ccccc3Cl)coc2c1 (centres undefined) returned Dicer processing -0.38.
`O=C1c2ccccc2-c2c1c1ccccc1c(=O)n2Cc1ccc2c(c1)OCO2` gave Dicer processing 3.1*.
For Cc1nc2ccccc2c(C(=O)O)c1C(=O)O the results were Dicer processing -1.6.
For O=c1c(-c2ccc(Cl)cc2)c(C(F)(F)F)oc2c(CN3CCCC3)c(O)ccc12 the results were Dicer processing 2.9.
`CCOC(=O)c1c(NC(=O)c2ccco2)sc2c1CCC(C(C)(C)C)C2` (centres undefined) gave Dicer processing 0.15.
